# Screening results as filed in PubChem.
# Hits are enriched below; roughly 6.7% of the tested compounds scored in any of these assays.
# Pf Dd2 inh: blocks growth of Plasmodium falciparum Dd2 parasites; P. falciparum Dd2 growth, SYBR Green, 72 h; active compounds read low; activity change, % at 10 µM; 94,000 compounds, 2.3% hits; in the data active means activity change below about -80%
# C diff growth: inhibitors of Clostridium difficile growth | Clostridium difficile clinical isolate growth, OD600, 24 h; active compounds read low | growth activity, negative = inhibition, % at 16 µg/mL (by protocol) | 86,000 compounds, 0.25% hits;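 active means mean growth activity at or below -80% and every replicate also at or below -80%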;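 further: 0% = DMSO wells and -100% = levofloxacin 16 µg/mL wells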
# T cruzi growth-1: T. cruzi proliferation inhibition; inhibition, % at 8.34 µM; T. cruzi beta-gal in NIH3T3, GalScreen luminescence, 90 h; 77,000 compounds, 5.9% hits;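 active means mean inhibition above about 93%, with at least 55% of replicates each passing it, limit read from the data, passing the limit was not always enough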
# T cruzi growth-2: blocks T. cruzi growth in NIH3T3 host cells; shares compounds with T cruzi growth-1; T. cruzi beta-gal in NIH3T3, GalScreen luminescence, 90 h; inhibition, % at 8.35 µM; 5,600 compounds, 72% hits;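 active means mean replicate inhibition above about 95% and at least 55% of replicates individually reaching it, limit read from the data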
# T cruzi growth-3: Trypanosoma cruzi proliferation inhibition; shares compounds with T cruzi growth-1; T. cruzi beta-gal in NIH3T3, GalScreen luminescence, 90 h; inhibition, % at 2.09 µM; 5,600 compounds, 21% hits;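 active means mean inhibition above about 95%, with at least 55% of replicates also reaching it, limit read from the data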;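 further: plate controls were neutral control median for no effect and positive control median for full effect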
# 3T3 cytotox: kills mouse NIH/3T3 fibroblasts | 5,600 compounds, 14% hits | cytotoxicity (signal decrease), % at 8.35 µM | NIH/3T3 viability, CellTiter-Glo ATP luminescence, 90 h | AID 651742 | shares compounds with T cruzi growth-1;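 active means mean signal decrease across replicates above about 35% based on untreated-well scatter, with enough replicates individually passing, limit read from the data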;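 further: 0% = median of neutral control wells and 100% = median of positive control wells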
# 3T3 cytotox 2: kills mouse NIH/3T3 fibroblasts; shares compounds with T cruzi growth-1; NIH/3T3 viability, CellTiter-Glo ATP luminescence, 90 h; inhibition, % at 24.9 µM; 5,600 compounds, 56% hits;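 active means mean loss of cell viability signal at or above a set limit, and enough replicates individually reaching it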;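 further: 0% = median of neutral control wells and 100% = median of positive control wells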
# * = called active by the depositor; / = no result shown.
SMILES,Pf Dd2 inh,C diff growth,T cruzi growth-1,others
CN(C)C(=O)c1ccc(-c2ccc([C@@H]3[C@H]4CN(C(=O)C5CCC5)CCCCN4[C@H]3CO)cc2)cc1,-9,-10,101*,T cruzi growth-2=95*;T cruzi growth-3=44;3T3 cytotox=33;3T3 cytotox 2=38*
O=C(C[C@H]1C=C[C@@H](NC(=O)C2CCC2)[C@@H](CO)O1)NCCCN1CCOCC1,25,/,33,
C[C@@H]1CN([C@@H](C)CO)C(=O)c2cccc(NC(=O)Nc3ccc(F)cc3)c2O[C@H]1CN(C)C(=O)NC1CCCCC1,-7,1,31,
COc1ccccc1C(=O)Nc1ccc2c(c1)OC[C@@H](C)N(CC1CC1)C[C@@H](C)[C@H](OC)CN(C)C2=O,/,/,35,
C[C@H]1CN([C@@H](C)CO)S(=O)(=O)c2ccc(-c3cccc(C#N)c3)cc2O[C@H]1CN(C)C(=O)c1ccc(F)cc1,-64,7,103*,T cruzi growth-2=89;T cruzi growth-3=44;3T3 cytotox=30;3T3 cytotox 2=78*
C[C@@H]1CN([C@H](C)CO)C(=O)Cc2cc(NS(=O)(=O)c3ccc(F)cc3)ccc2O[C@@H]1CN(C)Cc1ccccc1,2,-8,88,
CC(C)NC(=O)N(C)C[C@H]1Oc2cc(C#Cc3cccc(F)c3)ccc2S(=O)(=O)N([C@@H](C)CO)C[C@H]1C,-42,-6,100,
C[C@H]1CN([C@@H](C)CO)S(=O)(=O)c2ccc(-c3cccnc3)cc2O[C@H]1CN(C)Cc1cncnc1,1,1,7,
Cc1ccc(S(=O)(=O)N(C)C[C@@H]2Oc3c(NC(=O)Nc4c(C)noc4C)cccc3C(=O)N([C@@H](C)CO)C[C@H]2C)cc1,-7,3,32,
COCC(=O)NC[C@H]1N[C@H](CO)[C@H]1c1ccc(-c2ccccc2F)cc1,5,-4,15,
CNC[C@@H]1Oc2ccc(NC(=O)Nc3c(C)noc3C)cc2C(=O)N([C@@H](C)CO)C[C@H]1C,-2,0,-8,
CC(C)CC#Cc1ccc2c(c1)O[C@@H](CN(C)C(=O)C1CC1)[C@@H](C)CN([C@@H](C)CO)S2(=O)=O,-50,/,92,
